# Assays:
# Assay type in all cases: functional
# [1] = target: Solute carrier family 2, facilitated glucose transporter member 1 (Homo sapiens) (UniProt P11166); test: ST_JUDE_LEISH: Cytotoxicity at 2uM final concentration against transgenic Leishmania Mexicana promastigotes LmGLUT1 that are glucose transport deficient and complemented with the human glucose transporter GLUT1. Activity is measured by DNA content using SYBR green in vitro
# [2] = target: Hexose transporter 1 (Plasmodium falciparum) (UniProt O97467); test: ST_JUDE_LEISH: Cytotoxicity at 2uM final concentration against transgenic Leishmania Mexicana promastigotes LmPfHT that are glucose transport deficient and complemented with the Plasmodium falciparum hexose transporter. Activity is measured by DNA content using SYBR green in vitro
# [3] = target: Glucose transporter (Leishmania mexicana) (UniProt O61059); test: ST_JUDE_LEISH: Cytotoxicity at 2uM final concentration against transgenic Leishmania Mexicana promastigotes LmGT2 that are glucose transport deficient and complemented with the L. Mexicana glucose transporter 2. Activity is measured by DNA content using SYBR green in vitro
# Solute carrier family 2, facilitated glucose transporter member 1 (Homo sapiens), sequence (P11166 whole entry): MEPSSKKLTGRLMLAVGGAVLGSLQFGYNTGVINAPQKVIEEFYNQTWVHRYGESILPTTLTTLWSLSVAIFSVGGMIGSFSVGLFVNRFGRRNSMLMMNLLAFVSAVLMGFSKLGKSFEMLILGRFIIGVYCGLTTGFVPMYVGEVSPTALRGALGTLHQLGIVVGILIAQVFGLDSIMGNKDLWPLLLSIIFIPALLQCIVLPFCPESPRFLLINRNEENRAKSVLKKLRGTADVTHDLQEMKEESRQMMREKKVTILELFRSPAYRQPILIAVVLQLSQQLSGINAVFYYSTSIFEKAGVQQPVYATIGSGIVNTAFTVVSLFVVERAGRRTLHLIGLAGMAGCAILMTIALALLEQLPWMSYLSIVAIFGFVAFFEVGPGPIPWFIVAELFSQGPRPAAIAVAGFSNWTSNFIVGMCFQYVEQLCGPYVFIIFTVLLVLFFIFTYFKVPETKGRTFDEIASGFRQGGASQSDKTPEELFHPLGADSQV
SMILES,inhibition [1] [%],inhibition [2] [%],inhibition [3] [%]
CC(C)(C)c1ccc(CN2CCC(CNC(=O)c3cc(-c4ccccc4)nc4ccccc34)CC2)cc1,-2.07,0.33,-1.73
COc1ccc2nccc([C@@H](O)CN3CCC(NC(=O)/C=C/c4ccc5ccccc5n4)CC3)c2c1,15.2,13.2,7.42
CC(=NNC(S)=NC(c1ccccc1)c1ccccc1)c1ccccn1,61,58.8,32
COc1ccc(C(=O)NCc2ccc(N)nc2C)cc1Nc1ncc(-c2cccc(N(C)C)c2)cn1,0.19,-1.36,1.76
COC(=O)CC[C@H](NC(=O)[C@H](C)NC(=O)OC(C)(C)C)C(=O)OC,4.67,0.48,0.89
Cc1ccc2[nH]c(-c3ccccc3N)cc2c1,3.92,4.5,4.49
Cc1nnc(NC(=O)c2cn(-c3ccccc3)nc2-c2ccccc2C)o1,1.69,2.78,2
Cc1cccc2nc(-c3ccc(-c4ccc(CN5CCN(c6ccncc6)CC5)cc4)s3)[nH]c12,2.98,2.29,1.09
Cc1ccn2c(N(Cc3ccccc3)C(=O)c3ccc(Cl)c(Cl)c3)c(-c3ccccc3)nc2c1,4.28,3.03,0.79
Cc1[nH]c(C)c(-c2ccc(Oc3ccc(O)cc3)cc2)c(=O)c1Cl,3.19,1.48,-5.02
COc1cccc(CN2CCCN(Cc3cccc(NC(=O)c4ccc(-c5ccccc5)cc4)c3)CC2)c1,0.95,0.27,-6.64
O=C(N[C@H](CC1CCCCC1)C(=O)NC1CCCc2ccccc21)c1ccc(O)c(-c2cccc([N+](=O)[O-])c2)c1 (stereo partly specified),1.2,0.18,0.88
CC(C)COc1ccc(Cl)cc1Cc1nc(-c2nc3ccc(N4CCN(C)CC4)nc3[nH]2)cs1,-3.46,1.5,3.9
CCCc1ccc(NC(=O)c2ccc(CN3CCCN(Cc4cccc(O)c4)CC3)cc2)cc1,3.2,2.61,3.95
CN1CCC(c2ccc(NC(=O)c3ccc(-c4cccc(C(F)(F)F)c4)o3)cc2)CC1,2.13,1.69,1.19
CN1CCC(NCc2ccc(-c3ccc(S(=O)(=O)NCc4ccccc4)c(F)c3)cc2)CC1,12.7,13.2,7.68
N=c1[nH]c2cccc3ccc4cccc1c4c32,9.96,9.29,7.95
CO/C(=C\C=C\c1cc2cc(Cl)c(Cl)cc2[nH]1)C(=O)NCCCN1CCCC[C@@H]1C,3.54,2.51,-0.72
O=S(=O)(NCCN1CCCC1)c1cccc(-c2cccc(CNCc3ccsc3)c2)c1,-0.74,-0.16,1.71
CC(=O)Nc1[nH]c(-c2ccccc2)nc1C(N)=O,-1.96,-0.89,-1.65
COc1cc2nc(NCC3CCN(C(=O)c4ccc(-c5ccc(C(=O)N(C)C)cc5C)cc4)CC3)nc(N)c2cc1OC,10.9,9.71,7.15
Cc1cccc(C(=O)Nc2ccnc(N(C)CCCN(C)Cc3cccc(C#N)c3)c2)c1,5.76,4.86,2.02
Cc1nc2ccc3ccc(CNc4ccc5c(c4)CN([C@@H](CCC(=O)O)C(=O)O)C5=O)cc3c2c(=O)[nH]1,1.71,-0.99,-1.52
CC(C)(c1ccccc1)c1ccc(O)c(CN2CCOCC2)c1,-0.49,-1.3,-0.41

SMILES,inhibition [1] [%],inhibition [2] [%],inhibition [3] [%]
CCCCN(CCCC)CCCN(CCCN(CCCC)CCCC)c1cc(C)nc(Nc2ccc(Br)cc2)n1,-1.21,-0.35,-1.15
O=C(Cc1c[nH]cn1)Nc1ccc(-c2ccc(-c3nc4cc(F)ccc4[nH]3)cc2)cc1,1.05,0.28,-0.48
COc1c(C2CCN(CCCCNC(=O)c3cccc(-c4ccc(C(F)(F)F)cc4)c3)CC2)ccc2c1CCCC2,2.51,1.75,11.1
O=C(Nc1ccc(CCNCc2ccccc2)cc1)Nc1ccc(OC(F)(F)F)cc1,-1.69,-0.14,0.49
Cc1[nH]c(C)c(-c2ccc(-c3cccc(Cl)c3)nc2)c(=O)c1Cl,0.79,2.52,1.48
Cc1ccc(NC(=O)c2ccc(-c3cc4cc(Cl)c(Cl)cc4[nH]3)cc2)cc1OCCN1CCCC1,-0.06,-0.67,0.15
CN1CCN(c2ccnc3ccc(NC(=O)Cc4cccc(Cl)c4Cl)cc23)CC1,1.15,-1.14,-0.31
CN1CCN(C(C(=O)NCc2cc(Cl)cc(Cl)c2)c2ccc(NC(=O)Nc3ccccc3)cc2)CC1 (stereo unspecified),2.24,1.94,1.21
Cc1sc2ncnc(Sc3nc4ccccc4[nH]3)c2c1C,5.47,8.07,3.58
CCCN1CCN(CC(O)CNC(=O)Nc2ccc(Cl)cc2)CC1 (stereo unspecified),2.81,0.64,4.07
CC(=O)N1N=C(c2ccc(F)cc2)Sc2c1nc(C1CCCCC1)n2C(C)=O,8.37,6.09,7.07
O=C(Cc1cccc(Cl)c1)Nc1cccc(-c2c[nH]c3nc(Nc4cccc(OCc5ccccc5)c4)ncc23)c1,6.67,6.61,5.74
CC(C)CCN1CCCN(Cc2ccc(C(=O)Nc3ccc(C(C)(C)C)cc3)cc2)CC1,2.66,1.37,1.41
FC(F)(F)c1ccc(N2CCCN(Cc3cccc(-c4ccccc4CNCc4ccc5c(c4)OCO5)c3)CC2)nc1,2.61,-2.51,-0.04
COc1ccc(C(=O)C2CCN(CCCCNC(=O)c3ccc(NC(=O)c4ccc(Cl)cc4)cc3)CC2)c(OC)c1,2.37,2.82,1.53
CN1CCCC(CN2CCN(Cc3cccc(-c4cccc(-c5nc6ccccc6[nH]5)c4)c3)CC2)C1 (stereo unspecified),1.59,2.2,-0.86
COc1ccc(CN2CCN(Cc3cc(Cl)ccc3O)CC2CCO)c(C)c1C (stereo unspecified),-1.12,0.94,0.13
CC(C)CCNc1nc(NCCCc2ccccc2)c2cc(O)ccc2n1,24.8,18.8,8.25
Cc1cc(N2CCCCC2)nc2ccc(NC(=O)c3cc(=O)c4ccccc4o3)cc12,5.94,7.2,0.66
CC(C)(C)OC(=O)N[C@@H](Cc1ccccc1)C(=O)Nc1cccc(-c2cccc(NC(=O)[C@H](Cc3ccccc3)NC(=O)OC(C)(C)C)c2)c1,0.62,0.21,0.33
CN1CCCN(Cc2cccc(-c3cccc(NS(=O)(=O)c4cccc5cccnc45)c3)c2)CC1,10.4,10.8,2.53
O=C(Nc1cccc(CN2CCCN(Cc3cccc(O)c3)CC2)c1)c1ccc(Cl)c(Cl)c1,13.9,12.1,13.8
CC(=O)N1c2ccccc2C(C)=CC1(C)C,-0.17,-0.45,-1.02
O=C(NCCCCN1CCC(c2ccc3c(c2O)CCCC3)CC1)c1ccc(NC(=O)c2ccc(Cl)cc2)cc1,1.7,2.56,0.97

SMILES,inhibition [1] [%],inhibition [2] [%],inhibition [3] [%]
Cc1cc2ccc(-c3cccc(CN)c3)cc2nc1N,0.93,1.15,0.73
CCCCN(CCCC)C(=O)CC(O)c1cc2c(Cl)cc(Cl)cc2c2cc(C(F)(F)F)ccc12 (stereo unspecified),1.87,1.18,2.43
CN1CCCC1CCCOC(=O)c1ccc(N)cc1 (stereo unspecified),3.24,3.07,2.42
COc1cccc2cc(C(=O)N[C@@H](CC(C)C)C(=O)N[C@H](C=NN3CC(=O)NC3=O)CC(C)C)oc12,2.8,3.84,2.23
Cc1ccc(-c2cc(C(=O)Nc3ccc(S(=O)(=O)N4CCCCC4C)cc3)n[nH]2)c(O)c1 (stereo unspecified),-0.81,-0.31,-0.79
O=C1COc2ccccc2N1C/C=C(\CN1CCC(c2ccccc2)CC1)c1cc(Cl)cc(Cl)c1,1.77,1.99,1.69
CC(=O)Nc1ccc(COc2ccc(Nc3ccnc4cc(-c5ccccn5)ccc34)cc2)cc1,3.41,1.28,1.17
CCCCCc1cnc2nc(N)nc(N)c2c1C,13.6,13.5,12.4
CC1(C)N=C(N)N=C(N)N1c1cccc(Cl)c1,0.67,-0.19,2.95
CCN(CC)C(=O)C(=O)c1c[nH]c2ccc(Cl)cc12,3.24,0.07,0.85
c1cc(CN2CCCCC2)cc(-c2ccc(-c3nc4ccccc4[nH]3)cc2)c1,-0.4,2.76,-1.06
CCOP(=O)(OCC)c1ccc(OC)c(-c2ccc[nH]2)c1,4.52,2.22,1.77
Cc1nnsc1C(=O)Nc1cccc(-c2ccc(-c3nc4ccccc4[nH]3)cc2)c1,7.04,9.93,4.11
CC(C)C[C@H](NC(=O)c1cc2cc(OCCN3CCNCC3)ccc2o1)C(=O)NC1CC[C@@H](C)N(C(=O)Nc2ccc(Cl)cc2)CC1=O (stereo partly specified),3.2,5.04,3.85
Cc1cccc2nc(-c3ccc(-c4ccc(CN5CCCC(N)C5)cc4)cc3)[nH]c12 (stereo unspecified),8.17,11,2.6
CC[C@H](NC(=O)c1c(CC2CCN(CC(C)=O)CC2)c(-c2ccccc2)nc2ccccc12)c1ccccc1,2.8,3.28,0.03
COc1ccc(-c2nonc2NC(=O)c2cccc(C)c2)cc1OC,11.9,10.7,10.1
COc1ccc(CN(C)Cc2ccc(NC(=O)c3cccc4c(=O)c5cccc(C)c5[nH]c34)cc2)cc1OC,4.59,11.6,0.44
CC(C)c1ccc(NC(=O)c2ccc(CN3CCCN(CC4CCCCC4)CC3)cc2)cc1,3.95,2.01,5.69
Cc1nc(N)nc(N)c1CCCOc1ccc(Br)cc1,6.19,4.15,-1.62
CCNc1cc(C(=O)N[C@@H](Cc2ccc(F)c(F)c2)[C@H](O)CNC2CCCCC2)cc(N2CCCCS2(=O)=O)c1,1.98,0.24,0.91
Cc1ccc(Cn2c(N3CCC(C(=O)NCc4cccs4)CC3)nc3ccccc32)cc1,1.76,2.67,7.85
Cc1c2ccncc2c(C)c2c1[nH]c1cc(Cc3ccccc3)c(O)cc12,3.52,4.1,-3.09
N#Cc1cccc(NC(=O)Nc2ccc(-c3cccc(-c4nc5cc(F)ccc5[nH]4)c3)cc2)c1,3.67,1.58,4.18

# From ChEMBL document CHEMBL3433997, “St. Jude Leishmania screening dataset” (2016)
